Laboratory results from paper PMC5540273 (PLoS ONE, 2017).

Test system: IRAK3
Details: concentration: 1 μM,replicates: in singlicate; n = 1
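Note: KINOMEscan kinase panel screen.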

SMILES	%Inh
Cn1ccc2ncnc(Oc3ccc(NC(=O)Nc4cnn(C(C)(C)C)c4)c(Cl)c3)c21	0%
COc1cc2ncn(-c3cc(OCC4CCCCC4)c(C(N)=O)s3)c2cc1OC [GSK204559]	12%
COc1cccc(CNC(=O)NC2CCN(c3ccnc(Nc4cc(OC)c(OC)c(OC)c4)n3)C2)c1 (stereo not shown) [GSK1379765]	86%
Cn1ccc2ncnc(Oc3ccc(NC(=O)Nc4cccc(C(F)(F)F)c4)c(F)c3)c21	0%
CNC(=O)c1ccccc1Nc1nc(Nc2cccc(CS(C)(=O)=O)c2)ncc1C.O=CO [GSK1520489]	98.3%
C[C@@H](Oc1cc(-n2cnc3cc(-c4cnn(C)c4)ccc32)sc1C(N)=O)c1ccccc1Cl [GSK580432]	34%
COc1cc(Nc2nccc(N3CCC(NC(=O)c4cccc(C#N)c4)C3)n2)cc(OC)c1OC (stereo not shown) [GSK1379751]	70%
Cc1ccn2nc(-c3ccc(F)cc3)c(-c3ccncc3)c2c1.Cl [GW457859]	0%
CN1CCN(CCNc2nc3cc(Oc4ccc(NC(=O)Nc5cc(C(F)(F)F)ccc5F)cc4)ccc3[nH]2)CC1.Cl.Cl [GW768504]	5%
NC(=O)c1ccc(-c2cc3ncnc(SCC(=O)O)c3s2)cc1	9%
CC(=O)c1c(-c2ccncc2)[nH]c(-c2ccncc2)c1C [GW493036]	0%
O=C(Nc1cccc(C(F)(F)F)c1)c1cccc(Oc2ccc3nccn3n2)c1	0%
CC(=O)Nc1nc2cnc(Nc3cc(NC(=O)c4cccc(CC(C)(C)C#N)c4)ccc3C)nc2s1	27%
COc1ccc(Nc2nccc(N3CCC(NC(=O)c4cccc(C#N)c4)C3)n2)cc1 (stereo not shown) [GSK1379730]	0%
Cl.c1ccc(Oc2ccc(Nc3ccnc4cc(-c5ccc(CN6CCNCC6)o5)ccc34)cc2)nc1 [GW567142]	0%
O=C(Nc1ccc(Oc2ccc3nc(NC(=O)C4CC4)cn3n2)c(F)c1)c1cccn(-c2ccccc2)c1=O	0%
Cl.Cl.NC[C@H](CC1CCCCC1)NC(=O)c1ccc(-c2ccnc3[nH]ccc23)s1 [GSK1581428]	13%

SMILES	%Inh
COC(=O)Nc1nc2cc(Oc3ccc(NC(=O)Nc4cc(C(F)(F)F)ccc4Cl)cc3)ccc2[nH]1.Cl [GW697465]	0%
CC(C(=O)NC1CCN(c2ccnc(Nc3ccc(F)cc3)n2)C1)c1ccc(Cl)cc1 (stereo not shown) [GSK1379713]	0%
O=C(NCC1CC1)c1ccc(-c2cc(C(=O)NC3CC3)ccc2F)cc1 [GW810445]	1%
CCN1CCN(CCCC(=O)Nc2n[nH]c3nc(-c4ccc(O)cc4)c(Br)cc23)CC1 [SB-731579]	0%
Cc1nnc(-c2ccc3occ(-c4ccc(S(C)=O)cc4)c3n2)o1 (stereo not shown)	0%
CC(C)S(=O)(=O)N1CCN(Cc2ccc3c(c2)nc(NC(=O)c2ccsc2)n3C[C@H](O)c2ccccc2)CC1 [GW635815]	49%
Cn1ccc2ncnc(Oc3ccc(NC(=O)Nc4cccc(C(F)(F)F)c4)c(Cl)c3)c21	0%
Cn1ccc2ncnc(Oc3ccc(NC(=O)Nc4ccnc(C(F)(F)F)c4)c(Cl)c3)c21	0%
Cc1cccc2c(-c3ccncc3)c(-c3ccc(F)cc3)nn12.Cl [GW461487]	0%
Cc1ccc2c(-c3ccnc(Nc4ccc(C(F)(F)F)cc4)n3)cnn2n1 [GW819776]	4%
Cc1n[nH]c2cc(Nc3ccnc(Nc4cccc(CN5CCOCC5)c4)n3)ccc12 [GW682569]	89%
CCn1c(-c2nonc2N)nc2cncc(Br)c21 [SB-738004]	0%
CN1CCN(CCCNc2nccc(-c3c(-c4ccc(F)cc4)nn4cc(C(N)=O)ccc34)n2)CC1 [GW622475]	0%
Nc1nccc(-c2ccc3c(N)n[nH]c3c2)n1 [GSK1034945]	33%
Cc1ccc(C(=O)Nc2ccc(Oc3ccc4nc(NC(=O)C5CC5)cn4c3)c(F)c2)c(=O)n1-c1ccccc1	44%
Cn1ccc2ncnc(Oc3ccc(NC(=O)Nc4cncc(C(F)(F)F)c4)c(Cl)c3)c21	0%
NC(=O)Nc1sc(-c2ccc(F)cc2)cc1C(N)=O [GW789449]	15%
